Assay results published in PubChem BioAssay AID693 (University of Pittsburgh Molecular Library Screening Center, 2007).
In all, about 97,000 compounds went through this assay and about 130 (0.13%) were called active. Shown is part of a subset that was picked to be rich in actives. Values without a mark were called inactive. Rule as the data show it: active = inhibition above about 34% (passing the limit was not always enough); inactive = the rest.

Biological target: Serine/threonine-protein kinase PLK1 (Homo sapiens) (UniProt P53350)
Experiment: blockers of phosphopeptide binding to Plk1 PBD – biochemical, fluorescence polarization, primary screen (AID 693)
Details: active compounds read high,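 tested at about 20 µM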

Sequence of Serine/threonine-protein kinase PLK1 (Homo sapiens) (P53350 whole entry, looked up): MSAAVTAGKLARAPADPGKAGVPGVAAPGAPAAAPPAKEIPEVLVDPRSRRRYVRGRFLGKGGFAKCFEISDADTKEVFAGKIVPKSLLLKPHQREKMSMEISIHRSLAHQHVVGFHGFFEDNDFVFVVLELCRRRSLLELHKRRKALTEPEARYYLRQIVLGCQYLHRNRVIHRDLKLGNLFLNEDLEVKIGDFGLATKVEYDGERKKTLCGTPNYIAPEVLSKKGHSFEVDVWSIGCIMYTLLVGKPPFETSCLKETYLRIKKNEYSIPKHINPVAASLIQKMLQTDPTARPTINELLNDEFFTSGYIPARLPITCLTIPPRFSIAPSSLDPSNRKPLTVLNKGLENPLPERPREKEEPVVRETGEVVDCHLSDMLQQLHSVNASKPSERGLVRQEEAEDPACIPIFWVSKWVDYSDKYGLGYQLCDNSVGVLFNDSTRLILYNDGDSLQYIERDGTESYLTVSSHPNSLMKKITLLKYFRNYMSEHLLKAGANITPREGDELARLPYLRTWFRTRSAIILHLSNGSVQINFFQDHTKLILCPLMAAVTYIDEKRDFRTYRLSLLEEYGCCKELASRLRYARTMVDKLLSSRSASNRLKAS

Point of comparison: O=C(CNS(=O)(=O)c1ccc(Br)s1)N1CCN(C(=O)c2ccco2)CC1, inhibition -13%. Against it:
- CC1CCN(C(=O)c2cc3nc(C4CC4)cc(C(F)(F)F)n3n2)CC1 — higher, -4.74%
- O=c1c2ccccc2nc2n1C(CSc1ccc(Cl)cc1)CN2 (stereo not drawn) — higher, 23.7%
- COc1ccc2c(Cl)c(C(=O)NCc3ccco3)sc2c1 — higher, -10.8%
- N#CCSc1nc2ccc(N3CCOCC3)cc2c(=O)n1CCc1ccccc1 — higher, -3.34%
- CC(=O)Nc1ccccc1OC(=O)N1CCOCC1 — higher, 7.14%
- Cc1nn(C)cc1/C=C1\CCC/C(=C\c2cn(C)nc2C)C1=O — lower, -18.6%
- COCCOC(=O)c1sc(=S)n(CCOC)c1N — higher, -9.37%
- CC(=O)c1ccc(Cc2ncc(C(F)(F)F)cc2Cl)s1 — higher, 25.2%
- CC(C)(C)NC(=O)Cn1cnc([N+](=O)[O-])n1 — lower, -13.3%
- CC(=O)NS(=O)(=O)c1ccc(NC(=O)/C=C/c2ccccc2Cl)cc1 — higher, 18.9%
- COc1ccc(OC)c(-n2nnnc2SCC(=O)Nc2cc(C)ccc2OC)c1 — higher, -6.45%
- CC(C)(C)NS(=O)(=O)c1ccc(NC(=O)NC2CCCCC2)cc1 — lower, -21.3%
- COc1ccc(S(=O)(=O)NCc2ccc(C(=O)N(C)Cc3ccco3)cc2)cc1 — higher, -4.97%
- CCOC(=O)c1c(-c2ccccc2)csc1NC(=S)NC(=O)c1ccccc1 — higher, 12%
- C/C(=N\NC(=O)Cc1ccc(Cl)cc1)c1ccccn1 — higher, 4.4%
- Cc1ccc(S(=O)(=O)Oc2ccc(/C=N/NC(=O)c3c(Cl)cnn3C)cc2)cc1 — higher, 14.5%
- O=C(NC1CCCC1)C(c1ccccn1)N(C(=O)c1csnn1)C1CCCC1 (stereo not drawn) — higher, -11.5%
- CCOc1cc(CNCCN(C)C)c(Cl)cc1OCC(=O)NCCc1ccccc1 — higher, 9.84%
- N#CC1=C(N)N(c2ccc(F)cc2)C(=O)C1 — higher, 5.37%
- Cc1c(NC(=O)CCCOc2ccccc2)cccc1[N+](=O)[O-] — higher, 6.93%
- CCC(C)c1ccc(O)c(/C=N/O)c1 (stereo not drawn) — higher, 8.06%
- CCOC(=O)C1CSC(CC(=O)Nc2ccc(OCC)cc2)C(=O)N1 (stereo not drawn) — higher, 13.9%
- COC(=O)c1sccc1NC(=O)CCC1CCCC1 — higher, -8.56%
- Cc1noc(C)c1C(=O)N1CCOCC1 — higher, -11%
- O=c1c2ccccc2nnn1CSc1nnnn1-c1ccccc1 — higher, -3.85%
- COc1ccc(-c2nnc(SCC(=O)c3ccc4c(c3)OCCO4)o2)cc1 — higher, -3.12%
- COc1ccc(C(C)=O)cc1CN1C(=O)NC2(CCCCC2C)C1=O (stereo not drawn) — higher, 3.66%
- CCC(=O)NC(Nc1nc2ccc(C)cc2s1)(C(=O)OC)C(F)(F)F (stereo not drawn) — higher, -11.3%
- CCOC(=O)C(=O)Nc1nc(-c2ccccc2)c(CC)s1 — higher, 12.1%
- CC(C)CCNC(=O)Cn1c(=O)oc2cc(S(=O)(=O)N3CC(C)CC(C)C3)ccc21 (stereo not drawn) — lower, -16.6%
- O=C(c1ccc(Cl)cc1)c1cnc(Nc2ccccc2)s1 — lower, -14.3%
- COc1cc(C(=S)N2CCOCC2)cc(OC)c1OC(=O)c1cc([N+](=O)[O-])cc([N+](=O)[O-])c1 — higher, -2.97%
- C=CCn1c(N)cc(=O)nc1SCC(=O)Nc1cccc2ccccc12 — higher, 15.4%
- O=C(N/N=C/c1ccc(O)c(O)c1)C1c2ccccc2Oc2ccccc21 — lower, -30.1%
- O=C(Nc1ccccc1-c1nnn(CC(=O)N2CCCc3ccccc32)n1)c1cccc(Cl)c1 — higher, -7.34%
- Cn1c(Cc2cccc3ccccc23)nnc1SCC(=O)N1CCN(c2cccc(Cl)c2)CC1 — higher, 23.1%
- Cc1cccc(CCNS(=O)(=O)c2ccc(S(=O)(=O)NC3CCCC3)cc2)c1 — lower, -16.4%
- CC(C)OC(=O)c1c(NC(=O)c2ccco2)sc2c1CCCC2 — lower, -34.8%
- CCCc1ccc(OCc2ccc(C(=O)N/N=C/c3cccc([N+](=O)[O-])c3)o2)c(OC)c1 — higher, -2.94%
- CCC(c1nnnn1C(C)(C)C)N(Cc1cc2cccc(C)c2n2nnnc12)C1CCCC1 (stereo not drawn) — lower, -13.2%
- Cc1[nH]c(=O)c(C(=O)/C=C/c2ccccc2)c2c1CCCC2 — higher, -8.98%
- Cc1nn(C)cc1C(=O)NNC(=S)Nc1ccc(Cl)cc1 — higher, -11.1%
- N#Cc1ccccc1CN1C(=O)S/C(=C/c2cccn2-c2cccc(C(=O)O)c2)C1=O — higher, -6.67%
- O=C(CCCn1c(SCC(=O)c2ccccc2)nc2ccccc2c1=O)NCC1CCCO1 (stereo not drawn) — higher, 8.37%
- Cc1ccc(OC(=O)c2ccccc2C(=O)OCC(F)(F)C(F)F)cc1 — lower, -16.7%
- CCOC(=O)CNC(=O)CSc1nc2cccnc2n1CC — higher, 7.16%
- C=C(Cl)COC(=O)C1C2C=CC(C2)C1C(=O)O (stereo not drawn) — higher, 3.3%
- Cc1nnc(SCC(=O)N/N=C/c2cn(-c3ccccc3)nc2-c2ccc(F)cc2)n1-c1ccccc1 — higher, -7.66%
- COCCCn1c(SCc2cccc(OC)c2)nc2cc(OC)c(OC)cc2c1=N — higher, -12.2%
- O=[N+]([O-])c1cccc(-c2nnc3c4ccccc4c4ccccc4n23)c1 — higher, -7.67%
- Cc1csc2ncc(C(=O)N(Cc3ccccc3)c3ccccn3)c(=O)n12 — lower, -14.3%
- COC(=O)c1c(-c2cccs2)csc1NC(=O)CSc1ncnc2sc(C)c(C)c12 — higher, -2.76%
- COc1ccc(C2=NOC3(CC(=O)N(c4ccc(C)cc4)C3=O)C2)cc1 (stereo not drawn) — higher, 13.3%
- O=[N+]([O-])c1ccc(NCCCN2CCOCC2)c(Cl)c1 — lower, -38.6%
- O=C(c1ccco1)N1CCN(C(=O)C2CCCN(S(=O)(=O)c3cccc4nsnc34)C2)CC1 (stereo not drawn) — lower, -29.8%
- Cc1ccc(C2NC(=S)NC3=C2N2CCC3CC2)cc1 (stereo not drawn) — higher, 3.93%
- N#C/C(=C(\O)CCl)c1nnc2n1CCCCC2 — higher, -0.62%
- COc1ccc(C(=O)Nc2nc(-c3ccc(OC)cc3)c(-c3ccc([N+](=O)[O-])cc3)s2)cc1 — higher, -2.13%
- COc1ccc(NS(=O)(=O)c2ccc(NC(=S)NC(=O)CC(C)C)cc2)cc1 — higher, 3.41%
- CCc1ccc2nc3sc(C(=O)Nc4nnc(CC)s4)c(N)c3cc2c1 — lower, -67.7%
- O=C(Cn1cc(-c2nnnn2-c2ccc(Cl)cc2)c(=O)c2ccccc21)c1ccccc1 — higher, 6.2%
- COC(=O)c1ccccc1NC(=O)Cc1ccccc1OC — higher, 12.5%
- COC(=O)c1nc2ccccc2s1 — higher, -0.85%
- CCOC(=O)N1CCN(C(=O)COc2ccc(Cl)cc2C)CC1 — lower, -13.2%
- CNC(=O)/C(=C\C=C\c1ccccc1)NC(=O)c1ccc([N+](=O)[O-])cc1 — higher, -9.26%
- O=C(N/N=C/c1ccc(O)cc1)/C(=C/c1ccc([N+](=O)[O-])cc1)NC(=O)c1ccccc1 — higher, -6.05%
- O=C1CC(C(F)(F)C(F)(F)C(F)(F)C(F)(F)F)=Nc2ccccc2N1 — higher, 5.5%
- COC(=O)c1ccc(C(=O)OC)c(NC(=S)N2CCCCC2)c1 — lower, -20.3%
- CCCCOc1ccc(N(CC(=O)NCC2CCCO2)C(=O)CCC(=O)Nc2cc(C)ccn2)cc1 (stereo not drawn) — higher, -5.72%
- C/C(=N\NC(=O)c1ccc(C)cc1)C1C(=O)c2ccccc2C1=O — lower, -15.6%
- O=c1c([N+](=O)[O-])cc(C(F)(F)F)cn1Cc1cccc(Cl)c1 — higher, 2.97%
- COc1ccc(S(=O)(=O)Nc2ccc3oc(C)c(C(C)=O)c3c2)cc1 — lower, -17.3%
- CCNc1nc(NC(C)C)nc(OCCOC(=O)c2ccccc2)n1 — higher, -7.64%
- CC1CC(C)CN(S(=O)(=O)c2cccc(C(=O)N3C(=O)c4cccc(N)c4C3=O)c2)C1 (stereo not drawn) — higher, 24.3%
- O=C(CSCc1ccccc1Cl)NNC(=O)c1ccccc1 — higher, -5.03%
- Cn1c(=O)n(C)c2cc(/C=N/NC(=O)c3cccc(Br)c3)ccc21 — lower, -16.4%
- CC1CCC(N2CC(=O)N(Cc3ccc4c(c3)OCO4)C(c3ccc(F)cc3)C2=O)CC1 (stereo not drawn) — lower, -19%
- COc1cc(OC)c(/C=N/NC(=O)c2ccc([N+](=O)[O-])cc2)cc1Br — higher, -6.93%
- CCC1(C)Cc2c(sc3nnn(CC(=O)Nc4ccc(Cl)cc4)c(=O)c23)CO1 (stereo not drawn) — lower, -26.3%
- COc1cccc(N2CCN(C(=O)Nc3ccc4c(c3)NC(=O)CO4)CC2)c1 — higher, 16.5%
- COc1ccc(NC(=O)Cn2c(=O)n(Cc3ccco3)c(=O)c3ccccc32)cc1 — higher, 10.4%
- Cc1nc2ccccc2c(-c2ccccc2)c1C(=O)c1ccccc1 — higher, -0.63%
- COc1cc(/C=N\NC(=O)CNC(=O)c2cccc([N+](=O)[O-])c2)ccc1O — lower, -17.4%
- Brc1ccc(/C=N/N2CCN(C3c4ccccc4-c4ccccc43)CC2)s1 — lower, -17.6%
- COc1ccc(CCN(C(=O)COc2ccccc2)c2nc(-c3ccccc3)cs2)cc1OC — higher, -9.73%
- Cc1cnc(NC(=O)C2CCCC2)s1 — lower, -23.2%
- COc1ccc(N2CCN(C(=O)CNC(=O)c3ccc(C(C)(C)C)cc3)CC2)cc1 — higher, -1.88%
- CCC(C)n1c(-c2cc(OC)c(OC)c(OC)c2)nc2nc3ccccc3nc21 (stereo not drawn) — higher, 14.5%
- Cc1nn(CCOc2ccccc2)c(=O)n1-c1ccccc1F — higher, 8.4%
- Cc1nc2cc(NC(=O)NCc3ccccc3)ccc2o1 — higher, -8.52%
- O=C(OCc1cn(-c2ccc(Cl)c(Cl)c2)nn1)c1ccccc1Cl — higher, 1.36%
- CCC(C)(C)c1ccc(Oc2ccc(NC(=O)COC(=O)C3=COCCO3)cc2)cc1 — higher, 1.77%
- Cc1ccccc1NC(=S)Nc1cccc([N+](=O)[O-])c1 — higher, 34.5%
- COc1cc(C(=O)N2CCN(C/C=C/c3ccccc3)CC2)cc(OC)c1C — higher, -11.1%
- CC(=O)c1ccc2c(ccc3ccccc32)c1 — higher, -3.5%
- CN1CC(c2ccccc2)C2(COc3ccccc3C2=O)C12C(=O)Nc1ccccc12 (stereo not drawn) — higher, 5%
- O=C(CCn1c(SCC(=O)c2ccccc2)nc2ccccc2c1=O)NCc1ccc(F)cc1 — higher, 4.81%
- CCS(=O)(=O)Nc1ccc(C2=NN(S(=O)(=O)c3ccc(F)cc3)C(c3ccco3)C2)cc1 (stereo not drawn) — higher, 11%
- Cc1cccc(N(C(=O)c2ccc(CN3CCOCC3)o2)C(C(=O)NC2CCCCC2)c2ccc(F)cc2)c1 (stereo not drawn) — higher, 10.4%
- CCOC(=O)c1sc2nc(SC)nc(-c3ccccc3)c2c1N — higher, -9.12%
- Cc1nn(Cc2ccccc2)c2c1C(c1ccccc1)C(C#N)=C(N)O2 (stereo not drawn) — higher, 17%
- O=C(CSCc1ccc(Cl)cc1)N1CCN(Cc2ccc3c(c2)OCO3)CC1 — lower, -16.3%
- CC1(C)CC(CC(=O)O)C(=O)O1 (stereo not drawn) — lower, -18.7%
- CCCC(O)(c1ccc(OC)cc1)C(CN(C)C)c1ccccc1 (stereo not drawn) — higher, 3.1%
- C/C(=N\NS(=O)(=O)c1cccc([N+](=O)[O-])c1)c1cc2ccccc2o1 — higher, 22%
- CN(CC(=O)Nc1cccc2c1CCCC2)S(=O)(=O)c1ccc(Cl)cc1 — lower, -30%

O=C(NCCc1ccccc1)/C(=C\c1ccc([N+](=O)[O-])cc1)NC(=O)c1ccccc1 was tested, and the inhibition was 55.4% (active).
